# According to the supplement of paper PMC6089552:
# Hit rate of the full screen: of about 3,200 compounds, about 300 (9.4%) showed activity. For the sample, actives were picked, then their nearest neighbours and some compounds at random. Values without a mark were called inactive.
# Test system: A673/TR/shEF
# Test: cell viability (LOESS-normalised, relative to median of negative controls) (log2 ratio); higher = more viable cells (less compound effect), active = hit call of the paper (over 3 MAD below the median)
# Conditions: treatment time: 72 h
# Outline: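 Doxycycline, present or absent from 24 h before compounds, was used to induce EWS-FLI1 shRNA knockdown in A673/TR/shEF Ewing sarcoma cells at 1,500 per well in 384-well plates. Cells then received library compounds at two or more concentrations, or DMSO controls, for three days. Viability was measured by CellTiter-Glo luminescence on an Envision reader, and per-plate LOESS correction, division by the negative-control median and log2 transformation followed.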
# [1] = 0.103 µM, library screen: screen3, EWS-FLI1 expression: high (no doxycycline)
# [2] = 0.103 µM, library screen: screen3, EWS-FLI1 expression: low (doxycycline-induced shRNA knockdown)
# [3] = 0.308 µM, library screen: screen3, EWS-FLI1 expression: high (no doxycycline)
# [4] = 0.308 µM, library screen: screen3, EWS-FLI1 expression: low (doxycycline-induced shRNA knockdown)
# [5] = 0.926 µM, library screen: screen3, EWS-FLI1 expression: high (no doxycycline)
# [6] = 0.926 µM, library screen: screen3, EWS-FLI1 expression: low (doxycycline-induced shRNA knockdown)
# [7] = 2.8 µM, library screen: screen3, EWS-FLI1 expression: high (no doxycycline)
# [8] = 2.8 µM, library screen: screen3, EWS-FLI1 expression: low (doxycycline-induced shRNA knockdown)
# [9] = 8.3 µM, library screen: screen3, EWS-FLI1 expression: high (no doxycycline)
# [10] = 8.3 µM, library screen: screen3, EWS-FLI1 expression: low (doxycycline-induced shRNA knockdown)
# [11] = 25 µM, library screen: screen3, EWS-FLI1 expression: high (no doxycycline)
# [12] = 25 µM, library screen: screen3, EWS-FLI1 expression: low (doxycycline-induced shRNA knockdown)
# [13] = 0.25 µM, library screen: screen1, EWS-FLI1 expression: high (no doxycycline)
# [14] = 0.25 µM, library screen: screen1, EWS-FLI1 expression: low (doxycycline-induced shRNA knockdown)
# [15] = 2.5 µM, library screen: screen1, EWS-FLI1 expression: high (no doxycycline)
# [16] = 2.5 µM, library screen: screen1, EWS-FLI1 expression: low (doxycycline-induced shRNA knockdown)
# [17] = 0.25 µM, library screen: screen2, EWS-FLI1 expression: high (no doxycycline)
# [18] = 0.25 µM, library screen: screen2, EWS-FLI1 expression: low (doxycycline-induced shRNA knockdown)
# [19] = 2.5 µM, library screen: screen2, EWS-FLI1 expression: high (no doxycycline)
# [20] = 2.5 µM, library screen: screen2, EWS-FLI1 expression: low (doxycycline-induced shRNA knockdown)
# [21] = 0.025 µM, library screen: screen1, EWS-FLI1 expression: high (no doxycycline)
# [22] = 0.025 µM, library screen: screen1, EWS-FLI1 expression: low (doxycycline-induced shRNA knockdown)
# [23] = 25 µM, library screen: screen1, EWS-FLI1 expression: high (no doxycycline)
# [24] = 25 µM, library screen: screen1, EWS-FLI1 expression: low (doxycycline-induced shRNA knockdown)
compound,measurement,setting,value
COCCn1c2c([n+](Cc3cnccn3)c1C)C(=O)c1ccccc1C2=O,cell viability (log2),[1],-3.94 (active)
same,cell viability (log2),[2],-2.36 (active)
same,cell viability (log2),[3],-3.88 (active)
same,cell viability (log2),[4],-4.02 (active)
same,cell viability (log2),[5],-3.96 (active)
same,cell viability (log2),[6],-4.06 (active)
same,cell viability (log2),[7],-4.31 (active)
same,cell viability (log2),[8],-4.17 (active)
same,cell viability (log2),[9],-4.31 (active)
same,cell viability (log2),[10],-4.28 (active)
same,cell viability (log2),[11],-4.31 (active)
same,cell viability (log2),[12],-4.3 (active)
CC(=O)OCC(=O)[C@@]1(O)CC[C@H]2[C@@H]3CC[C@@H]4C[C@H](O)CC[C@]4(C)[C@H]3C(=O)C[C@@]21C,cell viability (log2),[13],0.128
same,cell viability (log2),[14],0.0697
same,cell viability (log2),[15],0.109
same,cell viability (log2),[16],-0.0114
COc1ccc(-c2cc(=O)c3ccccc3o2)cc1OC,cell viability (log2),[13],-0.0122
same,cell viability (log2),[14],0.00789
same,cell viability (log2),[15],0.068
same,cell viability (log2),[16],0.128
C=C[C@@H](C1=CC(=O)C(OC)=C(OC)C1=O)c1ccccc1,cell viability (log2),[13],-0.165 (active)
same,cell viability (log2),[14],0.026
same,cell viability (log2),[15],-0.00361
same,cell viability (log2),[16],0.0945
C=CC(C1=CC(=O)C(OC)=CC1=O)c1ccccc1 (stereo not given),cell viability (log2),[13],0.0774
same,cell viability (log2),[14],0.000535
same,cell viability (log2),[15],0.158
same,cell viability (log2),[16],0.101
C=CC(C1=CC(=O)C(OC)=CC1=O)c1ccc(OC)cc1 (stereo not given),cell viability (log2),[13],0.133
same,cell viability (log2),[14],0.135
same,cell viability (log2),[15],0.157
same,cell viability (log2),[16],0.265
COc1ccc(C2C3=C(CC(C)(C)CC3=O)OC3=C2C(=O)CC(C)(C)C3)cc1[N+](=O)[O-],cell viability (log2),[13],0.06
same,cell viability (log2),[14],0.0112
same,cell viability (log2),[15],0.134
same,cell viability (log2),[16],-0.00188
CC1=C(O)C(=O)C(C(C)C)CC1 (stereo not given),cell viability (log2),[13],0.0674
same,cell viability (log2),[14],0.0473
same,cell viability (log2),[15],0.0636
same,cell viability (log2),[16],0.0767
COc1ccc(C2CC(=O)c3c(OC)cc(O)cc3O2)cc1 (stereo not given),cell viability (log2),[13],0.0309
same,cell viability (log2),[14],-0.00204
same,cell viability (log2),[15],-0.0215
same,cell viability (log2),[16],0.0561
CC1=C2[C@H]3OC(=O)[C@@H](C)[C@@H]3[C@@H](O)C[C@@]2(C)C=CC1=O,cell viability (log2),[13],0.026
same,cell viability (log2),[14],0.0292
same,cell viability (log2),[15],0.113
same,cell viability (log2),[16],0.0749
CC(C)[C@@H](C)C=C[C@@H](C)[C@H]1CC[C@H]2C3=CCC4CC(=O)CC[C@]4(C)[C@H]3CC[C@]12C (stereo not given in full),cell viability (log2),[13],0.0656
same,cell viability (log2),[14],0.0592
same,cell viability (log2),[15],0.126
same,cell viability (log2),[16],0.0808
C[C@@H]1C/C=C/C=C/C=C/C=C/[C@H](OC2O[C@H](C)[C@@H](O)[C@H](N)[C@@H]2O)C[C@@H]2O[C@](O)(C[C@@H](O)C[C@H]3O[C@@H]3/C=C/C(=O)O1)C[C@H](O)[C@H]2C(=O)O (stereo not given in full),cell viability (log2),[1],0.0488
same,cell viability (log2),[2],0.0464
same,cell viability (log2),[3],0.0456
same,cell viability (log2),[4],0.0497
same,cell viability (log2),[5],0.0317
same,cell viability (log2),[6],0.0938
same,cell viability (log2),[7],0.0554
same,cell viability (log2),[8],0.0621
same,cell viability (log2),[9],0.0808
same,cell viability (log2),[10],0.0825
same,cell viability (log2),[11],0.128
same,cell viability (log2),[12],0.0916
CCCCCCCCCCCCCCCC(=O)NCCO,cell viability (log2),[17],0.109
same,cell viability (log2),[18],0.0709
same,cell viability (log2),[19],0.0624
same,cell viability (log2),[20],0.0396
CCCCCCCCCCCCCCCC(=O)C1=C(O)[C@@H](CO)OC1=O,cell viability (log2),[21],0.213
same,cell viability (log2),[22],0.0909
same,cell viability (log2),[13],0.235
same,cell viability (log2),[14],0.112
same,cell viability (log2),[15],-0.362 (active)
same,cell viability (log2),[16],0.0271
same,cell viability (log2),[23],-0.293 (active)
same,cell viability (log2),[24],-0.135
N#C/C(=C\c1cccc(Cl)c1)c1nc2ccccc2[nH]1,cell viability (log2),[13],0.153
same,cell viability (log2),[14],0.256
same,cell viability (log2),[15],0.247
same,cell viability (log2),[16],0.148
O=C(OCc1ccccc1)c1ccccc1,cell viability (log2),[13],0.0522
same,cell viability (log2),[14],0.0983
same,cell viability (log2),[15],0.0811
same,cell viability (log2),[16],0.112
CC(COc1ccccc1)NC(C)C(O)c1ccc(O)cc1 (stereo not given),cell viability (log2),[13],0.163
same,cell viability (log2),[14],0.0434
same,cell viability (log2),[15],0.178
same,cell viability (log2),[16],0.141
Oc1ccc(OCc2ccccc2)cc1,cell viability (log2),[1],0.123
same,cell viability (log2),[2],-0.0268
same,cell viability (log2),[3],0.0306
same,cell viability (log2),[4],0.0601
same,cell viability (log2),[5],0.0336
same,cell viability (log2),[6],-0.0221
same,cell viability (log2),[7],-0.186 (active)
same,cell viability (log2),[8],0.0872
same,cell viability (log2),[9],-0.00746
same,cell viability (log2),[10],0.0842
same,cell viability (log2),[11],-0.212 (active)
same,cell viability (log2),[12],0.0776
C=C1CCC2OC2(C)CCC2C1CC2(C)C (stereo not given),cell viability (log2),[13],0.0308
same,cell viability (log2),[14],0.0474
same,cell viability (log2),[15],0.104
same,cell viability (log2),[16],0.0209
COc1ccc2c(c1OC)C(=O)O[C@H]2[C@@H]1c2ccccc2CCN1C,cell viability (log2),[13],0.0344
same,cell viability (log2),[14],0.0398
same,cell viability (log2),[15],0.0365
same,cell viability (log2),[16],-0.0658
CCC(C)C(NC)C(=O)O (stereo not given),cell viability (log2),[13],0.07
same,cell viability (log2),[14],0.0975
same,cell viability (log2),[15],0.13
same,cell viability (log2),[16],-0.0496
COc1ccc(S(=O)(=O)N(CCO)c2ccccc2CN(C)C/C=C/c2ccc(Cl)cc2)cc1,cell viability (log2),[21],0.202
same,cell viability (log2),[22],-0.0138
same,cell viability (log2),[13],0.226
same,cell viability (log2),[14],0.0804
same,cell viability (log2),[15],-0.284 (active)
same,cell viability (log2),[16],-0.0574
same,cell viability (log2),[23],-1.32 (active)
same,cell viability (log2),[24],-0.531 (active)
COc1cccc(NC(=O)/C=C/c2ccc(Cl)cc2)c1,cell viability (log2),[17],0.303
same,cell viability (log2),[18],0.124
same,cell viability (log2),[19],0.272
same,cell viability (log2),[20],0.108
CC(=O)OCC(OC(C)=O)C(OC(C)=O)C(OC(C)=O)C(OC(C)=O)C(COC(C)=O)OC(C)=O (stereo not given),cell viability (log2),[13],0.1
same,cell viability (log2),[14],0.086
same,cell viability (log2),[15],0.176
same,cell viability (log2),[16],-0.0056
CCn1cc(C(=O)O)c(=O)c2ccc(Cc3ccccc3)nc21,cell viability (log2),[17],0.215
same,cell viability (log2),[18],0.061
same,cell viability (log2),[19],0.162
same,cell viability (log2),[20],0.124
COc1cc(CN2CCN(Cc3ccc([N+](=O)[O-])cc3)CC2)c([N+](=O)[O-])cc1OC,cell viability (log2),[13],0.132
same,cell viability (log2),[14],0.09
same,cell viability (log2),[15],0.0515
same,cell viability (log2),[16],0.104
CC1(C)C[C@@H]2C(=O)CC[C@@H]3O[C@]3(C)CC[C@H]21,cell viability (log2),[13],0.14
same,cell viability (log2),[14],0.0852
same,cell viability (log2),[15],0.132
same,cell viability (log2),[16],0.0776
